Results filed as inconclusive are left out. A call without a number means that no potency is given here. Activity calls are given as the source filed them. Unless noted, calls come from the whole dose curve. Starred links: 1 amine or outer side, 2 acyl side, 3 side chain; linkers in the order of their positions; H or OH if unused. Positions of bridges follow the written chain, without caps; N, C: chain ends. Non-standard residues stand in square brackets, D forms with d. Residues, ends and D or L forms follow the SMILES beside them. Chains are numbered I, II in the order given. Actinocin(9to1) = Cc1c2oc3c(C)ccc(C(=O)[*:1])c3nc-2c(C(=O)[*:2])c(N)c1=O; NMeV = CN[C@H](C(=O)O)C(C)C; Sar = CNCC(=O)O

Estrogen receptor (Homo sapiens), sequence (P03372 whole entry, looked up): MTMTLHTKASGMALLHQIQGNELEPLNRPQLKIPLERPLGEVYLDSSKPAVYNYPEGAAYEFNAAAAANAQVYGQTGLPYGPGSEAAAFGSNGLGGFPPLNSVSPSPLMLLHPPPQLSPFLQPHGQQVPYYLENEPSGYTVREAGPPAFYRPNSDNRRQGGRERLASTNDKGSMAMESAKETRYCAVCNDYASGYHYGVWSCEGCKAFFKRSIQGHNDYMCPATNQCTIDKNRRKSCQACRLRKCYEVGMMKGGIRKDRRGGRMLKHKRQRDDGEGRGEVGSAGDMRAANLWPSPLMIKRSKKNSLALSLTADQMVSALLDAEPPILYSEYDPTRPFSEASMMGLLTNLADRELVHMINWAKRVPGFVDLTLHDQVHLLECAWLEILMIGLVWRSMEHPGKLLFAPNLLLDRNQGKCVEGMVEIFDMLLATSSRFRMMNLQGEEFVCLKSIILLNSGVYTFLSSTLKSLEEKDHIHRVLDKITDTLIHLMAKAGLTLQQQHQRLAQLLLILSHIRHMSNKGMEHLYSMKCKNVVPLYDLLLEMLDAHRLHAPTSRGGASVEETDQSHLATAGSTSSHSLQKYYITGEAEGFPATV

System in one experiment: not listed separately
The experiment in a line: qHTS assay to identify small molecule antagonists of the estrogen receptor beta (ER-beta) signaling pathway - cell viability counter screen (AID 1259382; active = well fitted cell-killing curve with a large enough effect in the repeat runs;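 note: HEK293T cells carrying ER-beta-UAS-bla reporter stimulated with estradiol; nearly all actives have a fitted effect of over 55% in size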). The following applies: ER-beta-UAS-bla HEK293T viability, CellTiter-Glo luminescence, 16 h; series mostly up to 92.4 µM; activity change, negative = cytotoxicity: at the top concentration. In short, it runs like this: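 ER-beta-UAS-bla HEK293T cells in 2% charcoal-stripped FBS medium, treated with compound plus 1 nM 17-beta-estradiol for 16 h at 37C. Viability read by CellTiter-Glo luminescence after 30 min at room temperature in the same wells.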
Turning to `CC(=O)OCC1=C(C(=O)O)N2C(=O)[C@@H](NC(=O)Cc3cccs3)[C@H]2SC1`, the “activity change, negative = cytotoxicity” value is 9.45% [at 42.5 µM] (inactive). Still for that read-out and setting: the result for `Cc1cccc([N+](=O)[O-])c1C(=O)O` reads -0.814% (inactive); that for `CCC(CO)(CO)COCC(CC)(CO)CO`, -0.767% (inactive); that for `C[N+]1([O-])CCOCC1`, -3.15% (inactive).

In the case of `Cc1cc(C(C)(C)C)c(O)c(C(C)(C)C)c1`, the Potency result was “inactive”.

Another experiment deals with Estrogen receptor (Homo sapiens) (UniProt P03372). Briefly: qHTS assay to identify small molecule agonists of the estrogen receptor alpha (ER-alpha) signaling pathway in the presence of an antagonist (AID 1259383). Note: top concentration of the series differs between compounds; nearly all actives have a fitted effect of over 15% in size. The following applies: VM7Luc4E2 cells, ERE-luciferase, +ICI-182,780, 22 h; series mostly up to 92.4 µM; activation: at the top concentration. In short, it runs like this:
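VM7Luc4E2 cells express endogenous full-length ER-alpha with an ERE-luciferase reporter and were hormone-deprived for 5 days. Compounds at 15 concentrations were added with 10.0nM ICI-182,780 for 22hr at 37C. Luminescence was read with ONE-Glo.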
On to `COc1ccc(Cc2cnc(N)nc2N)cc1OC`, for which the “activation” value is 0.169% [at 42.5 µM] (inactive).

Consider `COC(=O)c1cccc(C(=O)OC)c1`, for which the Potency result is “inactive”. As to `Cc1scc2c1N(C(=O)CN1CCN(C)CC1)c1ccccc1NC2=O`, the “activation” value was 0.498% [at 42.5 µM] (inactive).

Take `CC(C)(C)NCC(O)COc1ccccc1OCC1CCCO1` (stereo not given): the “activation” value is -0.589% [at 42.5 µM] (inactive).

Regarding `C=CC(=O)OCCCCCCOC(=O)C=C`, the “activation” value is -0.765% (inactive). Still for that read-out and setting: the same measure for `CCCCCCCCCCCCCCCCCl`: -0.0791% [at 19 µM] (inactive).

As to `Nc1cc(Cl)c(-c2cc(Cl)c(N)cc2Cl)cc1Cl`, the Potency result is “inactive”. As to `CN1C(=O)c2ccc([N+](=O)[O-])cc2C1=O`, the “activation” value is 0.106% (inactive). Regarding `Oc1c(Cl)cc(Cl)cc1Sc1cc(Cl)cc(Cl)c1O`, the Potency entry is “inactive”. Same read-out and setting: the result for `Cc1c2oc3c(C)ccc(C(=O)N[C@@H]4C(=O)N[C@H](C(C)C)C(=O)N5CCC[C@H]5C(=O)N(C)CC(=O)N(C)[C@@H](C(C)C)C(=O)O[C@@H]4C)c3nc-2c(C(=O)N[C@@H]2C(=O)N[C@H](C(C)C)C(=O)N3CCC[C@H]3C(=O)N(C)CC(=O)N(C)[C@@H](C(C)C)C(=O)O[C@@H]2C)c(N)c1=O` (I: T[dV]P[Sar][NMeV] / II: T[dV]P[Sar][NMeV]; ester I:1-I:C, II:1-II:C; linker I:N-II:N via Actinocin(9to1)) reads “inactive”.

On to `O=C(O[C@@H]1Cc2c(O)cc(O)cc2O[C@@H]1c1cc(O)c(O)c(O)c1)c1cc(O)c(O)c(O)c1`, for which the Potency result is “inactive”. On to `C=C(C)C(=O)O`, for which the Potency entry was “inactive”.

Consider `O=c1n(CC2CO2)c(=O)n(CC2CO2)c(=O)n1CC1CO1` (stereo not given), for which the Potency result is “inactive”. As to `O=C1Nc2ccccc2C1(c1ccc(O)cc1)c1ccc(O)cc1`, the Potency entry was “inactive”. Same read-out and setting: the same measure for `Cc1cc(OCCOCC[N+](C)(C)Cc2ccccc2)ccc1C(C)(C)CC(C)(C)C`: “inactive”. As for `CCC(C)(Oc1ccc(C2(c3ccc(OC(C)(CC)C(=O)O)cc3)CCCCC2)cc1)C(=O)O` (stereo not given), the “activation” value was 0.093% [at 42.5 µM] (inactive). On to `Oc1ccc(Cl)cc1Cc1cc(Cl)ccc1O`, for which the Potency result was “inactive”. As to `CC(C(O)c1ccc(O)cc1)N1CCC(Cc2ccccc2)CC1` (stereo not given), the “activation” value was -1.98% [at 42.5 µM] (inactive). For the compound `CC1COC(=O)O1` (stereo not given), the Potency entry was “inactive”. The same measure, in the same setting: the same measure for `CCn1c2ccccc2c2cc(N)ccc21`: “inactive”; for `CC(C)(C)c1cc(C(C)(C)C)c(O)c(C(C)(C)C)c1`: “inactive”. Consider `Cc1cccc([N+](=O)[O-])c1C(=O)O`, for which the “activation” value was 0.473% (inactive).

System in the next experiment: not listed separately
Briefly: qHTS assay to identify small molecule agonists or antagonists of the thyroid stimulating hormone receptor (TSHR) signaling pathway - wild type cell line counter screen (AID 1259384). The following applies: HEK293 wild type, cAMP HTRF counter-screen; series mostly up to 92.4 µM; cAMP activity change: at the top concentration. In short, it runs like this:
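Counter screen in untransfected Hek293: compounds (15-point titration, triplicate) plus phosphodiesterase inhibitor Ro20-1724 added after 18 h plating; 30 min RT. Intracellular cAMP via competitive d2/cryptate immunoassay, 1 h incubation.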
Take `COc1ccc(Cc2cnc(N)nc2N)cc1OC`: the “cAMP activity change” value is 1.02% [at 42.5 µM, hits give high values] (inactive). The same measure, in the same setting: the result for `Cc1scc2c1N(C(=O)CN1CCN(C)CC1)c1ccccc1NC2=O` reads -0.809% [at 42.5 µM, hits give high values] (inactive). The same measure, in the same setting: the result for `CC(C)(C)NCC(O)COc1ccccc1OCC1CCCO1` (stereo not given) reads -2.49% [at 42.5 µM, hits give high values] (inactive). Regarding `C=CC(=O)OCCCCCCOC(=O)C=C`, the Potency result is “inactive”. As to `CCN(CC)CCOc1ccc(/C(=C(\Cl)c2ccccc2)c2ccccc2)cc1`, the Potency entry is “inactive”. On the same count and under the same terms, the result for `C/C=C/c1ccc(OCC)c(O)c1` reads “inactive”. On to `CCCCCCCCCCCCCCCCCl`, for which the cAMP activity change was 0.656% [at 18.9 µM, hits give high values] (inactive). In the case of `Nc1cc(Cl)c(-c2cc(Cl)c(N)cc2Cl)cc1Cl`, the Potency result was “inactive”.

Regarding `O=C(Cl)c1cccc(C(=O)Cl)c1`, the Potency result was “inactive”. With `CN1C(=O)c2ccc([N+](=O)[O-])cc2C1=O`, the “cAMP activity change” value is 0.455% (inactive).

Take `CC(C)(C)c1ccccc1`: the “cAMP activity change” value was 4.03% (inactive). Consider `Oc1c(Cl)cc(Cl)cc1Sc1cc(Cl)cc(Cl)c1O`, for which the Potency result is “inactive”.

In the case of `O=c1n(CC2CO2)c(=O)n(CC2CO2)c(=O)n1CC1CO1` (stereo not given), the Potency result was “inactive”.

As for `c1ccc2n[nH]nc2c1`, the Potency result is “inactive”. Same read-out and setting: the same measure for `CCCCCCC(O)CCCCCCCCCCC(=O)O` (stereo not given): “inactive”.

Consider `O=C1Nc2ccccc2C1(c1ccc(O)cc1)c1ccc(O)cc1`, for which the Potency result was “inactive”. `Cc1cc(OCCOCC[N+](C)(C)Cc2ccccc2)ccc1C(C)(C)CC(C)(C)C`: the Potency entry is “inactive”. Regarding `CCC(C)(Oc1ccc(C2(c3ccc(OC(C)(CC)C(=O)O)cc3)CCCCC2)cc1)C(=O)O` (stereo not given), the “cAMP activity change” value was -0.0079% [at 42.5 µM, hits give high values] (inactive). On to `Oc1ccc(Cl)cc1Cc1cc(Cl)ccc1O`, for which the Potency entry is “inactive”. In the case of `N[C@@H]1CONC1=O`, the “cAMP activity change” value was 2.8% [at 42.5 µM, hits give high values] (inactive). Regarding `Cc1ccnc2c1NC(=O)c1cccnc1N2C1CC1`, the Potency result is “inactive”. Turning to `COC(c1ccccc1)(c1ccccc1)[C@H](Oc1nc(C)cc(C)n1)C(=O)O`, the “cAMP activity change” value was 3.47% [at 42.5 µM, hits give high values] (inactive).

Take `CCOC(=O)C(C)C(C)=O` (stereo not given): the “cAMP activity change” value is 0.485% (inactive).

`CCC(=O)/C=C/C1C(C)=CCCC1(C)C` (stereo not given): the Potency result is “inactive”.

With `O=C(O)CCc1ccccc1`, the “cAMP activity change” value was -2.96% (inactive). Take `CC1COC(=O)O1` (stereo not given): the Potency result was “inactive”. The same measure, in the same setting: the same measure for `CCn1c2ccccc2c2cc(N)ccc21`: “inactive”; for `CC(C)(C)c1cc(C(C)(C)C)c(O)c(C(C)(C)C)c1`: “inactive”.

As to `CC(=O)OCC1=C(C(=O)O)N2C(=O)[C@@H](NC(=O)Cc3cccs3)[C@H]2SC1`, the “cAMP activity change” value was -3.77% [at 42.5 µM, hits give high values] (inactive). Still for that read-out and setting: the same measure for `Cc1cccc([N+](=O)[O-])c1C(=O)O`: 5.07% (inactive). Same read-out and setting: the same measure for `CCC(CO)(CO)COCC(CC)(CO)CO`: -5.58% (inactive); for `C[N+]1([O-])CCOCC1`: -0.32% (inactive). As to `Cc1cc(C(C)(C)C)c(O)c(C(C)(C)C)c1`, the Potency entry was “inactive”.

(Values after PubChem BioAssay (Tox21).)
